Results reported in PubChem BioAssay AID1259240 (Keith Lab, Institute of Cancer Science, University of …, 2017).
The source made the active and inactive calls. Rule as the data show it: active = fold change mostly below about -2 (no sharp cut-off); inactive = mostly above about -1.8.

test: modulation of TERT promoter-driven luciferase – cell-based, luciferase reporter, human, primary screen (AID 1259240); conditions: A2780 TERT promoter luciferase reporter, 16 h; at 20 µM, fold versus average of vehicle-only wells

SMILES	fold change
CCS(=O)(=O)N1N=C(c2ccc(NS(C)(=O)=O)cc2)CC1c1ccccc1 (centres undefined)	1.35 (inactive)
Cc1nn2c3cc(N4CCOCC4)ccc3nc2c2ccccc12	-2.16 (active)
COc1nc(OCCNS(=O)(=O)c2ccc(C)cc2)nc(N(C)C)n1	-1.19 (inactive)
O=C(CSc1ncnc2ccccc12)N1CCc2ccccc21	1.26 (inactive)
O=C(CN1C(=O)COc2ccc(S(=O)(=O)N3CCOCC3)cc21)NCc1ccc2c(c1)OCO2	1.18 (inactive)
COc1ccc(S(=O)(=O)NC(C)(C)CO)cc1-c1nnc2c3ccccc3c(C)nn12	-1.26 (inactive)
CCc1nc(N)c(C#N)c(-c2cccnc2)c1C	-2.52 (active)
CN(CC(=O)O)S(=O)(=O)c1cccc2cccnc12	-1.07 (inactive)
O=C1C2C(c3cccs3)NC(Cc3ccccc3)(C(=O)O)C2C(=O)N1c1ccc(F)cc1 (centres undefined)	-1.06 (inactive)
C=CCOc1ccc(/C(O)=C2/C(=O)C(=O)N(CC3CCCO3)C23C(=O)N(C)c2ccccc23)cc1 (centres undefined)	-1.41 (inactive)
COc1ccc2cc3c(N)nn(C(=O)CCS(=O)(=O)c4ccccc4)c3nc2c1	-1.33 (inactive)
COc1ccc2cc(S(=O)(=O)c3ccc(Cl)cc3)c(=O)oc2c1	-2.33 (active)
Cn1c(=O)[nH]c(=O)c2c1nc(NCCc1ccccc1)n2CCO	-1.23 (inactive)
COc1ccc(NC(=O)c2cnccn2)cc1F	-1.32 (inactive)
O=C(NCc1ccccn1)c1cccn2c(=O)c3c4c(sc3nc12)CCCC4	-1.8 (inactive)
CCC(=O)N1CCc2cc(S(=O)(=O)CCC(=O)NCC3COc4ccccc4O3)ccc21 (centres undefined)	-1.32 (inactive)
CN1CCN(CCNC(=O)Cn2ncc3c4ccccc4n(C)c3c2=O)CC1	-1.16 (inactive)
CN1C(=O)/C(=C/c2cn(CC(=O)N3CCCCC3)c3ccccc23)c2ccccc21	-1.35 (inactive)
COc1ccc(C2c3c(oc4ccc(F)cc4c3=O)C(=O)N2Cc2ccc3c(c2)OCO3)cc1 (centres undefined)	-1.27 (inactive)
O=c1nc2s/c(=C\c3ccco3)c(=O)n2nc1Cc1ccc(Cl)cc1	-1.46 (inactive)

SMILES	fold change
COc1ccc(S(=O)(=O)c2cc3ccc(O)cc3oc2=O)cc1OC	-1.34 (inactive)
FC(F)(F)c1cccc2c1[nH]c1nc3ccccc3nc12	-1.1 (inactive)
C=CCNc1nc2c(c(=O)[nH]c(=O)n2C)n1CCOc1ccccc1	-1.07 (inactive)
C=CCNC(=O)CSc1nc(-c2cccs2)cc(C(F)(F)F)n1	-1.55 (inactive)
Fc1ccc(-c2ncc3ccccn23)cc1	1.16 (inactive)
CCOC(=O)C1CCCN(c2c(N3CCC(C(N)=O)CC3)c(=O)c2=O)C1 (centres undefined)	-1.23 (inactive)
Cn1c(=O)c2c(SCC(=O)N3CCOCC3)nc(-c3ccco3)nc2n(C)c1=O	1.36 (inactive)
Cc1cc(C)cc(-c2nc(-c3cccnc3)no2)c1	-2.32 (active)
CC1CC(C)CN(C(=O)C2CCC(CNS(=O)(=O)c3cccc4nsnc34)CC2)C1 (centres undefined)	-1.1 (inactive)
COc1cc(-c2nc3s/c(=C\c4cccs4)c(=O)n3n2)cc(OC)c1OC	1.19 (inactive)
O=C(CSc1nc(-c2ccco2)cc(C(F)(F)F)n1)NCC1CCCO1 (centres undefined)	-1.44 (inactive)
O=[N+]([O-])c1c(Nc2ccc(Cl)cc2)n[nH]c1-c1nnco1	-2.07 (active)
O=C(NCc1ccncc1)c1cc(-c2ccc3c(c2)OCO3)nc2ccccc12	-1.04 (inactive)
CC1=CC2=NC(=O)/C(=C\c3cc(C)n(-c4ccccc4F)c3C)C(=N)N2O1	-1.81 (inactive)
CCCC1=NN2C(=N)/C(=C\c3ccc(SCc4ccco4)o3)C(=O)N=C2S1	-1.68 (inactive)
CC(C)OCCCNc1nc(-c2ccccc2)nc2ccccc12	-1.24 (inactive)
Cn1c2ccccc2c2c(C(=O)Nc3ccccc3F)cn(C3CCCC3)c(=O)c21	-1.15 (inactive)
CCOC(=O)CNC(=O)CSc1nc(C)nc2c1c(=O)n(C)c(=O)n2C	1.49 (inactive)
O=C(CSc1ncnc2ccccc12)Nc1cccc(F)c1	1.32 (inactive)
